Assay results taken from PubChem BioAssay (EPA / NIEHS).
Active and inactive are the calls of the source. The calls were made as follows: active = hit-call score of the fitted dose curve at least 0.9, where 1 is the maximum; inactive = score below 0.9.

Each compound was assayed on Thyroid Hormone Responsive (THRSP), THRSP (gene 7069) (assay: LTEA_HepaRG_THRSP: Life Technologies and Expression Analysis (LTEA) Assay for Thyroid Hormone Responsive (THRSP) using HepaRG (AID 2283536)). Conditions: mRNA level, 48 h; actives raise or lower the signal.
Procedure: LTEA_HepaRG is a cell based, multiplexed-readout assay that uses HepaRG, a human liver cell line, with measurements taken at 48 hours after chemical dosing on a 96-well plate.LTEA_HepaRG_THRSP is one of 102 assay component(s) measured in the LTEA HepaRG cell culture assay. It is a marker of NR mediated metabolism.Data from the assay component LTEA_HepaRG_THRSP was analyzed into 1 endpoint. This assay endpoint, LTEA_HepaRG_THRSP, was analyzed with bidirectional fitting relative to DMSO as the negative control and baseline of activity. Using a type of inducible reporter, measures of mRNA induction for gain or loss-of-signal activity can be used to understand regulation of transcription factor activity. To generalize the intended target to other relatable targets, this assay endpoint is annotated to the growth factor intended target family, where the subfamily is NR mediated metabolism.
A total of 1060 chemcials from the ToxCast library were tested in eight-point concentration-response experiments. Cell culture and cytotoxicity assays were conducted at Thermo Fisher Scientific's Custom Services facility (Madison, WI). A single lot of human HepaRG cells (Thermo Fisher Scientific, Frederick, MD) was used for the cell culture experiments. 96-well format collagen type I coated plates of human HepaRG cells were prepared using established methods. Briefly, cryopreserved HepaRG cells were thawed, plated at a density of approximately 100,000 cells/well in HepaRG Thaw, Plate, and General Purpose media (HPRG770, Thermo Fisher Scientific), and incubated for 48 hours. 0.5% DMSO was selected as vehicle control to balance the requisite need of DMSO in HepaRG cultures to maintain differentiation (for example, baseline metabolism, proportions of hepatocytes vs. cholangiocytes), while enabling further hepatic receptor pathway activation (for example, PXR and CAR) in response to chemical exposure. 48 hours after plating, the culture medium was replaced with HepaRG Serum-Free Incudtion Media. Cells were exposed to each test chemical in duplicate and maintained in CO2 incubators for another 48 hours. Chemical plates were thawed to room temperature and 200x concentrations of treatment groups were prepared. 8-point conentration-reponse curves were made with the highest exposure at 100 uM, followed by half-log dilutions, all in 0.5% DMSO. Each test plate contained variouse controls, induction positive controls (1mM phenobarbital), cytotoxicity positive controls ([…] aflatoxin B1), vehicle controls (0.5% DMSO), and total lysis controls (0.5% DMSO). Cell morphology images were taken using an Essen IncuCyte FLR automated microscope, with six 96-well plates imaged in about 24 minutes. Images were captured and exported and JPEG files. Spent culture media was transfered to black-well plates for the LDH assay, and remaining media was sorted at -80 C for later use. Cells were treated with RLT buffer and frozen until shipped for gene expression analysis. Total RNA was isolated from the cell suspension in 75 uL of Buffer RLT (Qiagen, Germantown, MD 20874) by Quintiles/Expression Analysis (Durham, NC) using a custom isolation procedure. Total RNA from each plate well was transferred to a preamplification plate. Fluidigm's 96.96 Dynamic ArrayTM (Fluidigm, Amsterdam, the Netherlands) technology was used for gene expression analyses by quantitative reverse transcription polymerase chain reaction (qRT-PCR, performed by Quintiles/Expression Analysis, Durham, NC)89. Standard TaqManTM Assays (Applied Biosystems/ThermoFisher Scientific, Foster City, CA) were used to assess the expression of 93 genes selected based on their selectivity and sensitivity to important hepatic receptors known to be modulated by environmental chemicals; importance in human hepatocyte functionality; and hepatotoxicity. […]
With `CCCCc1nc2cccnc2n1Cc1ccc(-c2ccccc2-c2nnn[nH]2)cc1` the AC50 was 35.5 µM (active). In the case of `Cn1cnc2c1c(=O)[nH]c(=O)n2C`, the outcome is reported as “inactive”. With `O=C(Oc1ccccc1)c1cccc(C(=O)Oc2ccccc2)c1` the outcome was “inactive”. For `C/C=C/c1ccc(OC)cc1`, the outcome was “inactive”. `O=C1O[C@H]([C@H](O)CO)C(O)=C1O` was tested, and the outcome was “inactive”. `CC(C)c1cccc(C(C)C)c1NC(=O)NS(=O)(=O)c1cc(C(C)(C)O)co1` was tested, and the outcome was “inactive”. `Nc1nc(=S)c2[nH]cnc2[nH]1` was tested, and the AC50 was 9.18 µM (active). In the case of `O=C(O)CC(O)(CC(=O)O)C(=O)O`, the outcome is reported as “inactive”. For `C=CCc1ccc(OC)c(OC)c1`, the outcome was “inactive”. For `CCCCCCCC(=O)OC`, the outcome was “inactive”. In the case of `CCCCCCC(C=O)=Cc1ccccc1`, the outcome is reported as “inactive”. For `CC(N)=O`, the outcome was “inactive”. With `CC(=O)OCC(COC(C)=O)OC(C)=O` the outcome was “inactive”. For `O=C(O)c1cccnc1`, the outcome was “inactive”. In the case of `COc1ccc(C(=O)Nc2nc3ccccc3c(NCc3ccccc3)c2C#N)cc1`, the AC50 is reported as 13.6 µM (active). With `C#CC(O)C(CC)CCCC` (stereo not given) the outcome was “inactive”. For `Cc1c(C)c2c(c(C)c1O)CCC(C)(COc1ccc(CC3SC(=O)NC3=O)cc1)O2` (stereo not given), the AC50 was 27.1 µM (active). With `N[C@@H](Cc1c[nH]c2ccccc12)C(=O)O` the outcome was “inactive”. In the case of `CCN(CC)CCOc1ccc(C(=C(Cl)c2ccccc2)c2ccccc2)cc1`, the outcome is reported as “inactive”. `COC(=O)[C@H]1[C@H]2C[C@@H]3c4[nH]c5cc(OC)ccc5c4CCN3C[C@H]2C[C@@H](OC(=O)c2cc(OC)c(OC)c(OC)c2)[C@@H]1OC` was tested, and the AC50 was 28.3 µM (active). With `CC(C)(O)c1ccc(CNC(=O)c2cccnc2Oc2ccc(F)cc2)cc1` the outcome was “inactive”. In the case of `CC(C)COC(=O)CCCCC(=O)OCC(C)C`, the outcome is reported as “inactive”. With `CCCCC(CC)COP(=O)(OCC(CC)CCCC)OCC(CC)CCCC` (stereo not given) the outcome was “inactive”. `Cc1cc(SC2=C(O)C[C@@](CCc3ccc(N)cc3)(C(C)C)OC2=O)c(C(C)(C)C)cc1CO` was tested, and the outcome was “inactive”. With `CCCC(=O)O` the outcome was “inactive”. `OCC(O)CO` was tested, and the outcome was “inactive”. For `CCCCCCCCCCCCCCOS(=O)(=O)O`, the outcome was “inactive”. In the case of `CN(C)C(=O)NC1(c2ccccc2)CCN(CC[C@@]2(c3ccc(F)c(F)c3)CN(C(=O)c3ccccc3)CCO2)CC1`, the AC50 is reported as 29.7 µM (active). With `S=c1[nH]c2ccccc2s1` the outcome was “inactive”. `O=C(NS(=O)(=O)/C=C/c1cccs1)c1ccc(F)cc1Br` was tested, and the outcome was “inactive”. With `Cc1cn([C@H]2C=C[C@@H](CO)O2)c(=O)[nH]c1=O` the outcome was “inactive”. For `COC(=O)CCCC(=O)OC`, the outcome was “inactive”. For `CC(C)(C)c1ccccc1`, the outcome was “inactive”. For `CC(=O)[C@@]1(O)CC[C@H]2[C@@H]3CCC4=CC(=O)CC[C@]4(C)[C@H]3CC[C@@]21C`, the AC50 was 50 µM (active). For `CC(=O)OC1CC(C)OC(C)O1` (stereo not given), the outcome was “inactive”. For `CCC(C)N(C)C(=O)c1cc2ccccc2c(-c2ccccc2Cl)n1` (stereo not given), the outcome was “inactive”. In the case of `CCCCCCCCCC[N+](C)(C)[O-]`, the outcome is reported as “inactive”. For `CCCCC(CC)CO` (stereo not given), the outcome was “inactive”. `COC(=O)CCC(=O)OC` was tested, and the outcome was “inactive”. With `O=C(O)CN(CC(=O)O)CC(=O)O` the outcome was “inactive”.
